High-throughput results from PubChem BioAssay.
WT yeast gro inh: growth inhibition of WT yeast, mitochondrial fusion screen; mitochondrial fusion phenotypic screen, WT strain; 190,000 compounds, 2.1% hits; AID 1362; inhibition, % at 10 µM; in the data active means inhibition above about 58%; tested in S. cerevisiae
SKKanGAS inh: blocks kanamycin growth of S. pyogenes SKKanGAS strain. BacTiter-Glo, 6 h. AID 1662. 300,000 compounds, 1.3% hits. inhibition, % at 7.5 µM;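 active means mean replicate score, as percent of positive control median, at least 50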;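 further: strain carries kanamycin resistance gene driven by streptokinase promoter and grows in 40 µg/ml kanamycin; loss of luminescence reflects streptokinase promoter inhibition or plain growth inhibition; 0% = median of DMSO wells and 100% = positive control at its reference dose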
TPT1 inh: blocks Candida albicans tRNA 2'-phosphotransferase; recombinant caTPT1, FP RNA substrate dephosphorylation; inhibition, % at 5 µM; 300,000 compounds, 0.81% hits;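 active means inhibition above the mean of all tested compounds plus 3 SD, set per screening campaign, cut at about 24% in these data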;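 further: plate controls were DMSO alone for no effect and ferristatin control at 100 nM for full effect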
Rtt109 Vps75: blocks Candida albicans Rtt109/Vps75 acetyltransferase activity; Q5AAJ8; purified Rtt109/Vps75, ThioGlo CoA-SH fluorescence, 4 h; inhibition, % at 34.9 µM; 330,000 compounds, 0.16% hits; AID 540336;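 active means inhibition of at least 50% in every replicate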
Target sequence (Q5AAJ8 whole entry, looked up): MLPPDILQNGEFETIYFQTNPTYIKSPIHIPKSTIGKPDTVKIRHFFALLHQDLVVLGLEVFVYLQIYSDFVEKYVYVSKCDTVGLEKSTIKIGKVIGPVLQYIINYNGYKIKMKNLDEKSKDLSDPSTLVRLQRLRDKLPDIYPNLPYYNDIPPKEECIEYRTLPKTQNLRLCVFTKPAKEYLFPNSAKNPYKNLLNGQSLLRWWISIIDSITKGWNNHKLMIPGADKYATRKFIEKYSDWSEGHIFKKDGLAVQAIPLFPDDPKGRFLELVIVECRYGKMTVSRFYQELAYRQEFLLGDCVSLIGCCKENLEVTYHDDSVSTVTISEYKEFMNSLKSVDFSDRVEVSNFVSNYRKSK
PHOSPHO1 block: PHOSPHO1 (human) inhibition. Q8TCT1. recombinant PHOSPHO1, absorbance phosphatase assay. inhibition, % at 13.3 µM. 290,000 compounds, 1.1% hits; in the data active means inhibition above about 60%
Platelet DG rel: platelet dense granule release activity. inhibition, %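 (compounds screened at 7.5 µM in platelet-rich plasma)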. 300,000 compounds, 0.22% hits. human platelet-rich plasma, SFLLRN dense granule ATP release, luminescence;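 active means mean replicate score, as percent of positive control, at or above 50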
Starred values were filed as active, the others as inactive; / = no result given. In the library only some 3.9% were active in any assay of this set; here they are far more common.

SMILES	WT yeast gro inh	SKKanGAS inh	TPT1 inh	Rtt109 Vps75	PHOSPHO1 block	Platelet DG rel
Cn1nnc(NC(=S)NC(=O)c2ccc(-c3ccc(Br)cc3)o2)n1	59*	5	1	-3	28	-3
CCC(=O)NC(c1cc(Cl)c2cccnc2c1O)C(C)C (centres undefined)	/	/	/	0	/	/
CCc1ccccc1OCCOc1ccc(C)cc1OC	7	25	-4	-24	60*	-3
CCN(CC)c1ccc(NC(=O)c2nc3nc(C)cc(C(F)F)n3n2)cc1	0	9	3	-7	78*	-10
CC(C)OC(=O)c1c(-c2ccc(C(C)C)cc2)csc1NC(=O)C1CCCO1 (centres undefined)	70*	24	-1	7	14	-9
O=C(Cn1[nH]c(=O)c2ccccc2c1=O)N1CCN(S(=O)(=O)c2ccc(Cl)cc2)CC1	/	/	/	1	/	/
COc1ccccc1-n1c(SCC(=O)Nc2ccc(Br)cc2)nc(O)cc1=O	/	64*	2	-19	27	10
O=C(CCCN1C(=O)/C(=C\c2cccs2)SC1=S)Nc1ccc(O)cc1C(=O)O	/	8	1	20	24	-1
CCC(=O)N1CCc2cc(S(=O)(=O)N3CCCCCC3)ccc21	/	5	4	6	28	-3
O=C(CSc1nnc(-c2cnccn2)n1Cc1ccco1)c1ccccc1	99*	-7	-2	8	90*	4
N#Cc1c(-c2cccnc2)c2c([nH]c1=S)CCCC2	91*	-1	1	-2	74*	-11
CN1CCN(CC(O)COc2ccc(C34CC5CC(CC(C5)C3)C4)cc2)CC1 (centres undefined)	97*	/	/	35	56	/
CCOC(=O)Cn1c(C)[n+](CC(=O)c2ccccc2)c2ccccc21	/	-1	-3	55*	32	18
Cc1cccc(NC(=S)N/N=C2/CCCCc3ccccc32)c1	63*	38	3	3	-4	-4
COc1ccc(C(C(=O)NC2CCCC2)N(CCC(C)C)C(=O)CCC(=O)Nc2cc(C)on2)cc1 (centres undefined)	/	7	0	25	-4	2
COc1ccc(-c2oc3cccnc3c2C#CC2(O)CCCCC2)cc1	/	57*	2	-9	4	-1
COc1ccc(CCn2c(-c3ccc(Cl)cc3)n[nH]c2=S)cc1OC	-19	1	1	-23	-63	6
CCC(C)NC(=O)C1(N2C(=O)c3ccccc3C2=O)CCCC1 (centres undefined)	/	/	/	-9	/	/
NS(=O)(=O)c1cccc(NC(=O)CN2CCc3ccccc32)c1	-1	3	-38	38	-6	-1
CC(=O)N(C)c1ccc(OCC(O)Cn2c3ccc(Cl)cc3c3cc(Cl)ccc32)cc1 (centres undefined)	77*	65*	-2	-4	7	2
CN(C)C(=O)CSc1cccc2cccnc12	33	13	0	7	71*	0
C[C@@H](NC(=O)C1(c2ccccc2)CCN(C(=O)OC(C)(C)C)CC1)C(=O)N[C@@H](C(=O)O)c1ccccc1	/	4	0	-1	18	3
Cc1ccccc1CS(=O)(=O)c1nnc([C@H](CC(C)C)NC(=O)OC(C)(C)C)o1	75*	-1	0	2	21	6
CCOC(=O)CN1C(=O)NC2(CCCc3ccccc32)C1=O (centres undefined)	/	-5	-1	11	28	4
CCN(CC)c1ccc(NC(=O)Nc2ccccc2C(F)(F)F)cc1	63*	-6	2	12	28	-6
SMILES	WT yeast gro inh	SKKanGAS inh	TPT1 inh	Rtt109 Vps75	PHOSPHO1 block	Platelet DG rel
CCN(C(=O)COC(=O)c1ccc(O)cc1O)c1c(N)n(Cc2ccccc2)c(=O)[nH]c1=O	/	/	/	0	/	/
COCCCn1c(-c2ccc(S(=O)(=O)N3CCOCC3)cc2)csc1=Nc1ccccc1	13	-3	-1	6	69*	6
O=C(Cn1cc([N+](=O)[O-])cn1)N1CCc2ccccc2C1	4	2	0	4	61*	5
Cc1nc2sc(C(c3ccco3)N3CCN(c4ccc(F)cc4)CC3)c(O)n2n1 (centres undefined)	13	3	0	-12	-112	-8
Cc1n[nH]c(=S)n1/N=C/c1ccc(OCc2ccc(Cl)cc2)cc1	24	12	0	-2	-2	1
Cc1c(CCC(=O)O)c(=O)oc2cc3occ(-c4ccc(Cl)cc4)c3cc12	/	63*	2	7	46	-5
O=C(NC(=S)Nc1cccnc1)c1cccc(Br)c1	/	0	-3	-4	28	-2
COc1cc(C)c(C(=O)CC(=O)c2c(C)cc(OC)cc2C)c(C)c1	/	96*	1	/	/	-17
COc1ccccc1N(CC(=O)NC1CCCC1)C(=O)CCC(=O)Nc1ccccn1	/	-1	-1	-14	24	7
Cc1cccc(-n2c(C)cc(C=C3C(=O)c4ccccc4C3=O)c2C)c1	10	13	8	25	99*	-10
Cn1nccc1C(=O)NC1CCCc2c1cnn2-c1ccc(C(C)(C)C)cc1 (centres undefined)	/	1	-1	17	-16	19
COc1ccc(OCc2nnc(SCC(=O)O)n2N)cc1	12	-4	-2	-2	60*	0
O=C(NCc1n[nH]c(=S)n1-c1ccccc1Cl)c1ccc(S(=O)(=O)N2CCCCC2)cc1	/	-1	-1	7	-84	-6
O=C(NC(=S)NNC(=O)[C@H]1C[C@@H]1c1ccccc1)c1ccc(F)cc1	/	82*	-3	/	33	3
CCCSC1=N/C(=C\C=C\c2ccco2)C(=O)S1	20	-10	18	-12	90*	-6
O=C(NNC(=S)Nc1ccc(Br)cc1)c1ccccc1	/	7	/	-12	-23	-5
O=C(c1cccs1)N1CCCC(c2nc3c(nnn3Cc3ccccc3Cl)c(=O)[nH]2)C1 (centres undefined)	/	8	-2	23	22	1
Cc1ccc(C2=NC(=O)/C(=C/c3cc(O)c(O)c(Br)c3)S2)cc1	38	/	/	-2	-23	/
O=C(Nc1cc([N+](=O)[O-])ccc1O)c1cccc(NC(=O)c2ccco2)c1	/	53*	-6	-3	23	3
COc1ccccc1OCCC(=O)OCC(=O)Nc1ccc2c(c1)OCO2	/	/	/	9	/	/
Cc1ccc(S(=O)(=O)N(CC(=O)Nc2cccc(C)c2C)C(=O)N2CCN(C)CC2)cc1	/	1	/	-5	/	-3
Cc1cc(/C=C(\C#N)C(=O)Nc2ccc(F)cc2)c(C)n1-c1ccc(N2CCOCC2)c([N+](=O)[O-])c1	-3	27	-5	4	17	8
O=C(NCc1ccc2c(c1)OCO2)c1ccc(-c2ccc(Cl)cc2)o1	69*	-8	-2	/	21	19
CC(C)CSC1=NSC2=NC(=O)/C(=C\c3cccs3)C(=N)N12	11	17	2	8	-5	0
CC1=NN(C(N)=S)C(=O)C1N=Nc1c(C)cc(C)cc1C (centres undefined)	61*	51*	3	7	-16	1
COC(=O)c1ccc(C(=O)OC)c(NC(=O)CN(C)Cc2cccc(Cl)c2Cl)c1	3	69*	2	-7	-9	3
